From PubChem BioAssay AID1159580 (chemical genetic matrix, 2015)
Hit rate of the full screen: of about 5,500 compounds, about 2,000 (36%) were called active. About 18% were inconclusive and are not listed. Rule as the data show it: active = normalized growth mostly below about 0.91 (no sharp cut-off); inconclusive = no clear call, values can overlap the other calls; inactive = mostly above about 0.92. This is one part of the list.

Assay: chemical genetic growth profiling, strain panel (AID 1159580);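 also: tested at 20 µM; growth read once vehicle control cultures reached saturation at 30 °C; 1 = growth at the plate median or of vehicle wells; lower values mean less growth of the strain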
Settings: S. cerevisiae deletion strains, growth OD

Measured: normalized growth

COc1cc2c(cc1OC)-c1c(oc3cc(O)cc(O)c3c1=O)CO2
inactive: locus YAL021C, strain ccr4, active compounds read low 1.02 | locus YAL026C, strain drs2, active compounds read low 1.01 | locus YAL030W, strain snc1, active compounds read low 1.01 | locus YBL061C, strain skt5, active compounds read low 1.01 | locus YBR009C, strain hhf1, active compounds read low 1.02 | locus YBR023C, strain chs3, active compounds read low 1.02 | locus YBR171W, strain sec66, active compounds read low 1.03 | locus YBR231C, strain swc5, active compounds read low 1.02 | locus YBR279W, strain paf1, active compounds read low 1.02 | locus YCL011C, strain gbp2, active compounds read low 1.01 | locus YCL016C, strain dcc1, active compounds read low 1.02 | locus YCL061C, strain MRC1, active compounds read low 1.01 | locus YCL069W, strain vba3, active compounds read low 1.01 | locus YCR088W, strain abp1, active compounds read low 1.02 | locus YDL005C, strain med2, active compounds read low 1.04 | locus YDL040C, strain nat1, active compounds read low 1.01 | locus YDR001C, strain nth1, active compounds read low 1.01 | locus YDR069C, strain doa4, active compounds read low 1.02 | locus YDR137W, strain rgp1, active compounds read low 1 | locus YDR159W, strain sac3, active compounds read low 1.04 | locus YDR195W, strain ref2 1.04 | locus YDR297W, strain sur2, active compounds read low 1.02 | locus YDR334W, strain swr1, active compounds read low 1.01 | locus YDR335W, strain msn5, active compounds read low 1.03 | locus YDR392W, strain spt3, active compounds read low 1.01 | locus YEL003W, strain gim4, active compounds read low 1.02 | locus YEL037C, strain rad23, active compounds read low 1.01 | locus YEL061C, strain CIN8 (second series), active compounds read low 1.01 | locus YER015W, strain faa2, active compounds read low 1.02 | locus YER016W, strain bim1, active compounds read low 1.01 | locus YER111C, strain swi4, active compounds read low 1.03 | locus YER155C, strain BEM2 (second series), active compounds read low 1.03 | locus YFR010W, strain ubp6, active compounds read low 1.02 | locus YGL167C, strain pmr1, active compounds read low 1.02 | locus YGL173C, strain kem1, active compounds read low 1.03 | locus YGL227W, strain vid30, active compounds read low 1.03 | locus YGL240W, strain doc1, active compounds read low 1.02 | locus YGL253W, strain hxk2, active compounds read low 1.02 | locus YHR013C, strain ard1, active compounds read low 1.01 | locus YHR027C, strain rpn1, active compounds read low 1.03 | locus YHR030C, strain SLT2, active compounds read low 1.05 | locus YHR079C, strain IRE1, active compounds read low 1.04 | locus YHR142W, strain chs7, active compounds read low 1.01 | locus YJL092W, strain hpr5, active compounds read low 1.02 | locus YJL095W, strain BCK1 (second series), active compounds read low 1.01 | locus YJL095W, strain BCK1, active compounds read low 1.05 | locus YJL115W, strain asf1, active compounds read low 1.01 | locus YJL129C, strain trk1, active compounds read low 1.03 | locus YJL154C, strain vps35, active compounds read low 1.02 | locus YJL164C, strain tpk1, active compounds read low 0.995 | locus YJL166W, strain qcr8, active compounds read low 1.01 | locus YJL187C, strain SWE1, active compounds read low 1.02 | locus YJR066W, strain TOR1, active compounds read low 0.999 | locus YKL160W, strain elf1, active compounds read low 1.02 | locus YKR026C, strain gcn3, active compounds read low 1.02 | locus YKR091W, strain srl3, active compounds read low 1.02 | locus YLL001W, strain dnm1, active compounds read low 1.02 | locus YLL026W, active compounds read low 1.01 | locus YLL041C, strain sdh2, active compounds read low 0.973 | locus YLR027C, strain aat2, active compounds read low 1.01 | locus YLR113W, strain HOG1, active compounds read low 1.08 | locus YLR221C, strain rsa3, active compounds read low 1.02 | locus YLR258W, strain gsy2, active compounds read low 1.02 | locus YLR262C, strain YPT6 (second series), active compounds read low 1.01 | locus YLR320W, strain mms22, active compounds read low 1.03 | locus YLR342W, strain FKS1, active compounds read low 1.02 | locus YLR357W, strain rsc2, active compounds read low 1.01 | locus YLR370C, strain arc18, active compounds read low 1.02 | locus YLR384C, strain iki3, active compounds read low 1.03 | locus YML120C, strain ndi1, active compounds read low 1.01 | locus YMR058W, strain fet3, active compounds read low 1.02 | locus YMR125W, strain sto1, active compounds read low 1.02 | locus YMR129W, active compounds read low 1.02 | locus YMR205C, strain PFK2, active compounds read low 1.02 | locus YMR231W, strain pep5, active compounds read low 1.02 | locus YNL071W, strain lat1, active compounds read low 1.01 | locus YNL183C, strain NPR1, active compounds read low 0.988 | locus YNL209W, strain ssb2, active compounds read low 1.02 | locus YNL248C, strain rpa49, active compounds read low 1.02 | locus YNL322C, strain KRE1 (second series), active compounds read low 1.02 | locus YNR049C, strain mso1, active compounds read low 1.02 | locus YOR001W, strain rrp6, active compounds read low 1.04 | locus YOR070C, strain gyp1, active compounds read low 1.02 | locus YOR080W, strain dia2, active compounds read low 1.02 | locus YOR083W, strain WHI5, active compounds read low 1 | locus YOR106W, strain vam3, active compounds read low 1.05 | locus YOR231W, strain MKK1, active compounds read low 1.05 | locus YOR265W, strain rbl2, active compounds read low 1.01 | locus YOR270C, strain vph1, active compounds read low 1.02 | locus YOR290C, strain snf2, active compounds read low 1.02 | locus YPL051W, strain arl3, active compounds read low 1 | locus YPL078C, strain atp4, active compounds read low 1.02 | locus YPL106C, strain sse1, active compounds read low 1.02 | locus YPL240C, strain hsp82, active compounds read low 1.02 | locus YPL256C, strain CLN2, active compounds read low 1.05
